Test results as given in PubChem BioAssay (NCATS).
Records with an inconclusive call do not appear. Calls of active or inactive are those of the source. Unless noted, calls come from the whole dose curve; as a rule, active = well fitted inhibition curve with a large enough effect; inconclusive = small, poorly fitted or top-dose-only effect; inactive = flat fitted curve, though single readings scatter.

How the values were obtained:
[1] = qHTS drug screen for cell cycle checkpoint inhibitors in PARPi-resistant BRCA-mutant ovarian cancer cell lines. (AID 1963452; calls by dose curve); conditions: PEO1/OlaR viability, CellTiter-Glo luminescence, 96 h, stronger effect = lower value
Method in brief: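 PEO1, PEO4 and PEO1/OlaR ovarian cancer cells, 600 per well, exposed 96 h at 37C to a dilution series. Viability read by CellTiter-Glo luminescence, normalized to DMSO and empty wells; activity summarized as Z-AUC.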

[2] = qHTS for identification of novel therapeutic agents for treatment of microphthalmiaassociated transcription factor (MiT) renal cell carcinoma (RCC) (AID 1963991; calls by dose curve; note: potency is the fitted concentration of half-maximal effect); conditions: CellTiter-Glo, 48 h; for z-score: stronger effect = lower value
Method in brief: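 Viability of three TFE3-fusion renal carcinoma lines measured by CellTiter-Glo after 48 h treatment with each of 1912 compounds at 11 concentrations. Responses scaled between DMSO (100%) and empty wells (0%) before curve fitting.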

[3] = qHTS profiling for inhibitors of Plasmodium falciparum proliferation (AID 504749); note: nearly all actives have a fitted effect of over 60% in size; note: potency is the fitted concentration of half-maximal effect;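 for activity, negative = inhibition: 0% = DMSO vehicle and full inhibition = artemisinin control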; conditions: P. falciparum in erythrocytes, SYBR Green DNA, 72 h
Method in brief: (§1)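 Quantitative HTS: compounds pinned into medium, infected erythrocytes added (0.3% parasitemia, 2.5% hematocrit), 72 h culture at 37 C under 5% CO2. Saponin/Triton lysis with SYBR Green I, overnight RT, then fluorescence read.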

7G8 = assay: as above; conditions: P. falciparum in erythrocytes, SYBR Green DNA, 72 h; series mostly up to 28.7 µM
Method in brief: as §1

AA1029 = assay: as above; conditions: P. falciparum in erythrocytes, SYBR Green DNA, 72 h; series mostly up to 28.7 µM
Method in brief: as §1

AS120 = assay: as above; conditions: P. falciparum in erythrocytes, SYBR Green DNA, 72 h; series mostly up to 28.7 µM
Method in brief: as §1

3D7 = assay: as above; conditions: P. falciparum in erythrocytes, SYBR Green DNA, 72 h; series mostly up to 28.7 µM
Method in brief: as §1

[4] = measured here: PEO1 parental Z-AUC
[5] = TFE3-RCC UOK109 viability, measured here: UOK109 Z-AUC
[6] = TFE3-RCC viability, measured here: UOK124 Z-AUC
[7] = TFE3-RCC viability, measured here: UOK145 Z-AUC
[8] = at 12.8 µM (top of the series), parasite line A
[9] = at 12.8 µM (top of the series), parasite line B
[10] = at 28.7 µM (top of the series), parasite line A
[11] = at 28.7 µM (top of the series), parasite line B

COc1ccc2cc([C@H](C)C(=O)O)ccc2c1
Z-AUC [1]: -0.4 (inactive) | Z-AUC [1, 4]: -0.248 | Z-AUC ([1]; measured here: PEO4 Z-AUC): -0.0585 | z-score [2, 5]: 1.29 | z-score [2, 6]: 0.689 | z-score [2, 7]: 0.68 | activity, negative = inhibition [3, 8]: 6.49% (inactive) | activity, negative = inhibition [3, 9]: -0.339% (inactive) | Potency (7G8): inactive | Potency (AA1029): inactive | Potency (AS120): inactive

CC(S)C(=O)NCC(=O)O (stereo not drawn)
Z-AUC [1]: -0.465 (inactive) | Z-AUC [1, 4]: 0.365 | Z-AUC ([1]; measured here: PEO4 Z-AUC): 0.0416 | activity, negative = inhibition [3, 10]: 5.37% (inactive) | activity, negative = inhibition [3, 11]: 13.7% (inactive) | Potency (3D7): inactive | Potency (AA1029): inactive | Potency (AS120): inactive

CC(C)[C@H](N)C(=O)OCCOCn1cnc2c(=O)[nH]c(N)nc21
Z-AUC [1]: 1.05 (inactive) | Z-AUC [1, 4]: 0.583 | Z-AUC ([1]; measured here: PEO4 Z-AUC): 0.722 | z-score [2, 5]: 0.0968 | z-score [2, 6]: 0.361 | z-score [2, 7]: 0.522 | activity, negative = inhibition [3, 10]: -1.13% (inactive) | activity, negative = inhibition [3, 11]: 7.31% (inactive) | Potency (3D7): inactive | Potency (AA1029): inactive | Potency (AS120): inactive

COc1ccc(C2(C#N)CCC(C(=O)O)CC2)cc1OC1CCCC1 (stereo not drawn)
Z-AUC [1]: 0.982 (inactive) | Z-AUC [1, 4]: 1.47 | Z-AUC ([1]; measured here: PEO4 Z-AUC): 0.858 | activity, negative = inhibition [3, 10]: 10.1% (inactive) | activity, negative = inhibition [3, 11]: -9.11% (inactive) | Potency (3D7): inactive | Potency (7G8): inactive | Potency (AA1029): inactive | Potency (AS120): inactive

CCN(CC)CCOc1ccc(Cc2ccccc2)cc1
Z-AUC [1]: 1.12 (inactive) | Z-AUC [1, 4]: 0.729 | Z-AUC ([1]; measured here: PEO4 Z-AUC): 0.289 | activity, negative = inhibition [3, 10]: 8.39% (inactive) | activity, negative = inhibition [3, 11]: 6.88% (inactive) | Potency (3D7): inactive | Potency (7G8): 12.6 µM (active) | Potency (AA1029): inactive | Potency (AS120): inactive

CNC[C@H](O)c1ccc(O)c(O)c1
Z-AUC [1]: 0.904 (inactive) | Z-AUC [1, 4]: 1.34 | Z-AUC ([1]; measured here: PEO4 Z-AUC): 1.03 | activity, negative = inhibition [3, 10]: -8.23% (inactive) | activity, negative = inhibition [3, 11]: 3.15% (inactive) | Potency (7G8): inactive | Potency (AA1029): inactive | Potency (AS120): inactive

O=c1oc2cc(O)ccc2s1
Z-AUC [1]: 0.214 (inactive) | Z-AUC [1, 4]: 0.00456 | Z-AUC ([1]; measured here: PEO4 Z-AUC): 1.28 | z-score [2, 5]: 0.879 | z-score [2, 6]: 0.455 | z-score [2, 7]: 1.32 | activity, negative = inhibition [3, 10]: -2.41% (inactive) | activity, negative = inhibition [3, 11]: -10.3% (inactive) | Potency (3D7): inactive | Potency (AA1029): inactive | Potency (AS120): inactive

Cc1cc2cc3c(C)cc(=O)oc3c(C)c2o1
Z-AUC [1]: 0.166 (inactive) | Z-AUC [1, 4]: 0.892 | Z-AUC ([1]; measured here: PEO4 Z-AUC): 0.841 | activity, negative = inhibition [3, 8]: 2% (inactive) | activity, negative = inhibition [3, 9]: 12.4% (inactive) | Potency (3D7): inactive | Potency (7G8): inactive | Potency (AA1029): inactive | Potency (AS120): inactive

CCN(CCO)CCCC(C)Nc1ccnc2cc(Cl)ccc12 (stereo not drawn)
Z-AUC [1]: 1.8 (inactive) | Z-AUC [1, 4]: 1.41 | Z-AUC ([1]; measured here: PEO4 Z-AUC): 1.84 | Potency ([3]; parasite line A): 0.708 µM (active) | Potency ([3]; parasite line B): 1 µM (active) | Potency (3D7): 0.562 µM (active) | Potency (AA1029): inactive | Potency (AS120): inactive

CC1=C(C)C(=O)C(C(CCCCCC(=O)O)c2ccccc2)=C(C)C1=O (stereo not drawn)
Z-AUC [1]: 0.121 (inactive) | Z-AUC [1, 4]: 0.192 | Z-AUC ([1]; measured here: PEO4 Z-AUC): 0.237 | z-score [2, 5]: 0.248 | z-score [2, 6]: 0.105 | z-score [2, 7]: -0.311 | activity, negative = inhibition [3, 10]: -13.8% (inactive) | activity, negative = inhibition [3, 11]: -26.9% (inactive) | Potency (7G8): inactive | Potency (AA1029): inactive

CCC(C)(Oc1ccc(C2(c3ccc(OC(C)(CC)C(=O)O)cc3)CCCCC2)cc1)C(=O)O (stereo not drawn)
Z-AUC [1]: 0.486 (inactive) | Z-AUC [1, 4]: 0.92 | Z-AUC ([1]; measured here: PEO4 Z-AUC): 0.795 | activity, negative = inhibition [3, 10]: 2.31% (inactive) | activity, negative = inhibition [3, 11]: -9.49% (inactive) | Potency (3D7): inactive | Potency (7G8): inactive | Potency (AA1029): inactive | Potency (AS120): inactive

CCOC(=O)c1c(C)n(C)c2ccc(O)cc12
Z-AUC [1]: 1.13 (inactive) | Z-AUC [1, 4]: 0.765 | Z-AUC ([1]; measured here: PEO4 Z-AUC): 0.891 | activity, negative = inhibition [3, 10]: 15.4% (inactive) | activity, negative = inhibition [3, 11]: 20.5% (inactive) | Potency (3D7): inactive | Potency (7G8): inactive | Potency (AA1029): inactive | Potency (AS120): inactive

O=C(CS(=O)Cc1ccco1)NCC=CCOc1cc(CN2CCCCC2)ccn1 (stereo not drawn)
z-score [2, 5]: 0.673 | z-score [2, 6]: 0.332 | z-score [2, 7]: 0.715 | activity, negative = inhibition [3, 10]: 3.29% (inactive) | activity, negative = inhibition [3, 11]: -5.5% (inactive) | Potency (3D7): inactive | Potency (7G8): inactive | Potency (AA1029): inactive | Potency (AS120): inactive

O=C1CCc2ccc(OCCCCN3CCN(c4cccc(Cl)c4Cl)CC3)cc2N1
Z-AUC [1]: -1.31 (inactive) | Z-AUC [1, 4]: -0.72 | Z-AUC ([1]; measured here: PEO4 Z-AUC): -1.21 | Potency (7G8): 12.6 µM (active)

CN(c1nccc(=O)[nH]1)C1CCN(c2nc3ccccc3n2Cc2ccc(F)cc2)CC1
activity, negative = inhibition [3, 10]: -22.1% (inactive) | activity, negative = inhibition [3, 11]: -10.5% (inactive) | Potency (3D7): inactive | Potency (7G8): 11.2 µM (active)

Cc1nc(Nc2ncc(C(=O)Nc3c(C)cccc3Cl)s2)cc(N2CCN(CCO)CC2)n1
Z-AUC [1]: -3.38 (inactive) | Z-AUC [1, 4]: -2.38 | Z-AUC ([1]; measured here: PEO4 Z-AUC): -0.444 | activity, negative = inhibition [3, 11]: -17.2% (inactive) | Potency (7G8): 5.62 µM (active) | Potency (AS120): 12.6 µM (active)

CC1(C)CCC(C)(C)c2cc(NC(=O)c3ccc(C(=O)O)cc3)ccc21
activity, negative = inhibition [3, 10]: -1.01% (inactive) | activity, negative = inhibition [3, 11]: -5.09% (inactive) | Potency (3D7): inactive | Potency (AA1029): inactive | Potency (AS120): inactive

CC(C)C[C@H](NC(=O)[C@H](Cc1ccccc1)NC(=O)c1cnccn1)B(O)O
Potency ([2]; TFE3-RCC UOK109 viability, active = Z-AUC below -0.8 in all three lines): 0.118 µM (active) | z-score [2, 5]: -1.97 | z-score [2, 6]: -3.15 | z-score [2, 7]: -4.08

N=C(N=C(N)N)N1CCOCC1
activity, negative = inhibition [3, 8]: -9.52% (inactive) | activity, negative = inhibition [3, 9]: 11.1% (inactive) | Potency (3D7): inactive | Potency (7G8): inactive | Potency (AA1029): inactive

COc1c(O)cc2c(c1O)[C@@H]1O[C@H](CO)[C@@H](O)[C@H](O)[C@H]1OC2=O
z-score [2, 5]: 0.427 | z-score [2, 6]: 0.313 | z-score [2, 7]: -0.262

CCCCCCCCOc1ccccc1C(=O)Nc1ccc(C(=O)OCC[N+](C)(CC)CC)cc1
Potency ([3]; parasite line A): 12.6 µM (active) | Potency ([3]; parasite line B): 10 µM (active) | Potency (3D7): 10 µM (active) | Potency (7G8): 12.6 µM (active) | Potency (AA1029): 10 µM (active)

O=C(OC1C[C@H]2CC[C@@H](C1)[N+]21CCCC1)C(O)(c1ccccc1)c1ccccc1 (stereo partly drawn)
z-score [2, 5]: 0.286 | z-score [2, 6]: 0.765 | z-score [2, 7]: 0.653 | Potency (7G8): 6.31 µM (active) | Potency (AA1029): 2.51 µM (active)

CC1=C(C(=O)O)N2C(=O)[C@@H](NC(=O)[C@H](N)C3=CCC=CC3)[C@H]2SC1
z-score [2, 5]: 1.56 | z-score [2, 6]: 0.465 | z-score [2, 7]: 0.657

NS(=O)(=O)c1cc(C(=O)O)c(NCc2ccco2)cc1Cl
z-score [2, 5]: -0.035 | z-score [2, 6]: -0.245 | z-score [2, 7]: 0.387

C[C@H](Cn1cnc2c(N)ncnc21)OCP(=O)(O)O
z-score [2, 5]: 0.368 | z-score [2, 6]: 0.295 | z-score [2, 7]: 0.62 | activity, negative = inhibition [3, 10]: 2.65% (inactive) | activity, negative = inhibition [3, 11]: 3.87% (inactive) | Potency (3D7): inactive | Potency (7G8): inactive | Potency (AA1029): inactive | Potency (AS120): inactive

CCCCC(CC)COC(=O)C(C#N)=C(c1ccccc1)c1ccccc1 (stereo not drawn)
Potency ([3]; parasite line A): 11.2 µM (active) | Potency (7G8): 10 µM (active)

Cc1nc2n(c(=O)c1CCN1CCC(c3noc4cc(F)ccc34)CC1)CCCC2
z-score [2, 5]: 0.0752 | z-score [2, 6]: 0.441 | z-score [2, 7]: 0.372 | activity, negative = inhibition [3, 10]: 8.34% (inactive) | activity, negative = inhibition [3, 11]: 15.8% (inactive) | Potency (3D7): inactive | Potency (7G8): 10 µM (active) | Potency (AA1029): inactive | Potency (AS120): inactive
